# CYP2C9 act: human CYP2C9 activators, primary screen, biochemical, luminescence; Cytochrome P450 2C9 (Homo sapiens), P11712; recombinant CYP2C9, luciferin-H conversion; active compounds read high; factor 1 = untreated enzyme, 0 = blocked; activation factor at 5 µM; 96,000 tested, 1.4% active;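 active = activation factor of 2 or more for CYP2C9 at a 5 µM dose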;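 note: 0 = sulfaphenazole-blocked wells and 1 = vehicle-only wells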
# CYP2C19 inhib: blockers of cytochrome P450 2C19 activity – biochemical, luminescence, ADME assay, primary screen; CYP2C19 Supersomes, luciferin-H EGE luminescence, 30 min; P33261; 96,000 tested, 21% active; inhibition, % at 5 µM;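 active = CYP2C19 inhibition above a set limit at 5 µM in the primary screen, cut at about 50% in these data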;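 note: plate controls were negative control wells for no effect and 2.5 mM tranylcypromine positive control for full effect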
# CYP2C9 inh: blockers of cytochrome P450 2C9 activity – biochemical, luminescence, ADME assay, primary screen. inhibition, % at 5 µM. AID 777, 2007. CYP2C9 Supersomes, luciferin-H conversion. 96,000 tested, 20% active;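 active = blocking of liver enzyme CYP2C9 beyond about 50% at 5 µM, limit read from the data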
# Mac1 fbg inh: inhibitors of CD11b/CD18 adhesion to fibrinogen, primary screen, K562 cells, luminescence | Integrin beta-2 (Homo sapiens) + Integrin alpha-M (Homo sapiens), P05107+P11215 | 93,000 tested, 0.54% active | ATPlite luminescence; Mn2+ added to activate the integrin | inhibition, % at 10 µM | AID 1497, 2009;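 active = primary inhibition of 50% or more at 10 µM, then 40% or more on retest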
# CYP2C19 activ: human CYP2C19 activators, primary screen, biochemical, luminescence; AID 1025, 2008; 96,000 tested, under 10 active; recombinant CYP2C19, luciferin-H EGE luminescence; active compounds read high; 0 = fully inhibited enzyme, 1 = untreated enzyme; Cytochrome P450 2C19 (Homo sapiens), P33261; activation factor at 5 µM;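 active = activation factor of at least 2 at 5 µM in the primary screen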;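 note: 0 = wells with 2.5 mM tranylcypromine and 1 = vehicle-only wells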
# CD11b adhes enh: enhancers of CD11b/CD18 adhesion to fibrinogen, primary screen, K562 cells, luminescence. Integrin beta-2 (Homo sapiens) + Integrin alpha-M (Homo sapiens), P05107+P11215. ATPlite luminescence. activation, % at 10 µM. 93,000 tested, 0.07% active;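 active = 10 µM primary screen giving 50% or more activity, confirmed by 40% or more on retest at that dose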
# * = called active by the depositor; . = no result given. Rows were chosen to be rich in hits. Some 28% of all compounds tested hit in one or more screens of this group.
SMILES,CYP2C9 act,CYP2C19 inhib,CYP2C9 inh,Mac1 fbg inh,CYP2C19 activ,CD11b adhes enh
COc1cccc(C2C(C(=O)c3sc(C)nc3C)=C(O)C(=O)N2CCN(C)C)c1OC (centres undefined),1.1,2,-5,-8,1,1
CC(=O)Nc1ccc(S(=O)(=O)NCc2ccc(C)cc2)cc1,1,60*,-5,6,0.4,3
Cc1cc(C(F)(F)F)n(-c2nc(C(=O)Nc3ccccc3Oc3ccccc3)cs2)n1,0.6,5,41,0,0.9,-3
Cc1ccc(C(=O)Nc2ccc(Br)c(C(F)(F)F)c2)cc1,1.5,11,-46,2,0.9,-9
CC1CN(S(=O)(=O)Cc2ccccc2)CC(C)O1 (centres undefined),1.2,66*,-22,2,0.3,3
C=CCOc1nc2c(c(=O)n(C)c(=O)n2C)n1Cc1ccccc1Cl,0.8,21,17,.,0.8,.
CCOC(=O)C(NC(=O)c1ccccc1OCC)(Nc1ncccn1)C(F)(F)F (centres undefined),0.9,30,11,56,0.7,6
Cc1cc(C(F)(F)F)n2ncc(C(=O)O)c2n1,2*,-22,-99,4,1.2,3
O=C(Nc1ccccc1C(=O)OCc1nnc(-c2ccccc2)o1)c1ccco1,0,76*,95*,30,0.2,8
Cc1occc1C(=O)N1CCN(C(c2ccccc2)c2ccccc2)CC1,0.5,35,53*,20,0.7,-3
C[N+]12CCCCC1C(COC(=O)c1ccc3c(c1)OCO3)CCC2 (centres undefined),1.3,7,-29,-6,0.9,-4
O=S(=O)(c1ccc2c(c1)OCCO2)N1CCC(O)(c2ccc(Cl)cc2)CC1,0.9,98*,12,82,0,-5
Cc1cc(C)n(-c2nnc(C)n2/N=C/c2ccccc2OCc2ccccc2Cl)n1,0.5,56*,52*,4,0.4,-2
Cc1cccc(S(=O)(=O)C(C#N)c2nc3ccccc3nc2N2CC(C)OC(C)C2)c1 (centres undefined),0.6,11,43,95*,0.9,-9
COc1cc(C2C(C(=O)c3ccco3)=C(O)C(=O)N2Cc2cccnc2)cc(OC)c1OC (centres undefined),0.9,3,7,10,1,-4
CCOC(=O)C1CCN(C(=O)CN(c2ccc3c(c2)OCO3)S(C)(=O)=O)CC1,1.1,-15,-10,-2,1.1,1
Cc1cc(C)nc(SCC(=O)Nc2cc(C)on2)n1,1.1,35,-10,26,0.6,-3
CCCCS(=O)(=O)Nc1ccc2c(c1)ncn2C1CCCCC1,0.2,11,85*,36,0.9,3
O=C(NCc1ccco1)c1ccc(Cn2c(=O)c3ccccc3n(Cc3cccc(Cl)c3)c2=O)cc1,1,2,0,-4,1,13
Cc1c(Cl)cccc1N1C(=O)CC(N(O)c2ccccc2)C1=O (centres undefined),2.6*,94*,-156,-14,0.1,0
CCN1CCN(c2ncnc3c2cnn3-c2ccccc2)CC1,0.9,13,8,5,0.9,6
CCSC1=C(C#N)C(c2cccc(Br)c2)CC(=O)N1 (centres undefined),0.7,44,29,13,0.6,2
CCC(C(=O)NCc1ccco1)N(C(=O)CNS(=O)(=O)c1ccccc1)C1CCCCC1 (centres undefined),0.6,71*,37,4,0.3,-2
COc1ccccc1CNC(=O)C1COc2ccccc2O1 (centres undefined),1.2,99*,-19,-9,0,1
CC(=O)c1c(C)[nH]c(C(=O)Nc2ccc(C)c(C)c2)c1C,0.4,37,65*,-32,0.6,1
CCOc1ccccc1NC(=O)CCSc1nc2n[nH]c(C)c2c(=N)n1-c1ccccc1Cl,0.2,71*,77*,-25,0.3,14

# Source: PubChem BioAssay (Sanford-Burnham Center for Chemical Genomics)
